Experimental data from PubChem BioAssay (NCI).
The panel holds about 83,000 compounds, 20% with a hit somewhere; the sample as a whole holds those more often.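 48-hour exposure, single concentration, 96-well plates; percent growth endpoint where 0 means no net growth. Active: below 10.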 Activity calls are given as the source filed them.

Tests used:
Assay in all cases: NCI-60 one-dose screen, 48 h (100 = growth as untreated, 0 = no growth, -100 = all killed)
Conditions in all cases: 10 µM unless noted
[1] = system: NCI-H23 lung
[2] = system: NCI-H226 lung
[3] = system: NCI-H322M lung
[4] = system: HOP-62 NSCLC
[5] = system: NCI-H460 lung
[6] = system: NCI-H522 lung
[7] = system: A549/ATCC NSCLC
[8] = system: 786-0 renal
[9] = system: COLO 205 colon
[10] = system: DU-145 prostate
[11] = system: K-562 leukemia
[12] = system: MALME-3M melanoma
[13] = system: MDA-MB-231 breast
[14] = system: RXF 393 renal
[15] = system: SF-268 CNS
[16] = system: SF-295 CNS
[17] = system: SF-539 CNS
[18] = system: UACC-257 melanoma
[19] = system: M14 melanoma

Measured: growth

CCC1N=C(N)N=C(N)N1c1ccc(Cl)cc1 (stereo unspecified)
inactive: [1] 89.4% | [2] 96.5% | [3] 90.4% | [4] 102% | [5] 39.1% | [6] 90.9% | [7] 38% | [8] 58.6% | [9] 121% | [10] 105% | [11] 57.1% | [12] 61.6% | [13] 99.5% | [14] 89.3% | [15] 77.2% | [16] 88.9% | [17] 109% | [18] 88.1% | [19] 79.7%

O=C(O)CSc1ccc(NCc2oc(CO)cc(=O)c2O)cc1
inactive: [1] 99.9% | [2] 94.8% | [3] 110% | [4] 105% | [5] 110% | [6] 89.3% | [7] 103% | [8] 96.6% | [9] 106% | [10] 110% | [11] 89% | [12] 99.6% | [13] 97.2% | [14] 110% | [15] 107% | [16] 106% | [17] 92.2% | [18] 105% | [19] 74.6%

COc1ccc(C(=O)OC2C(OC3C(O)COC(O[C@H]4C[C@H]5[C@@H]6CC=C7C[C@@H](O)CC[C@]7(C)[C@H]6CC[C@]5(C)[C@H]4[C@H](C)C(=O)CCC(C)C)C3OC(=O)C(C)C)OCC(O)C2O)cc1 (stereo partly specified)
inactive: [1] 43.1% | [2] 10.9% | [3] 58.6% | [7] 16.1% | [10] 38.4% | [13] 36.5%
active: [4] -14.2% | [5] 0.329% | [6] -46.1% | [8] -1.64% | [9] -47.9% | [11] -29.8% | [12] 6.67% | [14] -59.4% | [15] -9.13% | [16] -60.5% | [17] -66.2% | [18] -50% | [19] -61.4%

Clc1ccc(-c2nc(-c3cccs3)no2)cc1
inactive: [1] 89.9% | [2] 97.3% | [3] 99.4% | [4] 85.9% | [5] 97.4% | [6] 85.8% | [7] 94.8% | [8] 94.5% | [9] 109% | [10] 97.4% | [11] 101% | [12] 111% | [13] 84.2% | [14] 114% | [15] 102% | [16] 108% | [17] 102% | [18] 86.4% | [19] 105%

O=C(N/N=C\c1cc(Br)ccc1O)c1ccncc1
active: [5] 6.66% | [6] -27.2% | [9] 7.89%
inactive: [1] 43.5% | [2] 39.9% | [3] 41% | [4] 15% | [7] 55.6% | [8] 18.4% | [10] 39.4% | [11] 20.3% | [12] 46.5% | [13] 46.6% | [14] 54.9% | [15] 35.4% | [16] 55.7% | [17] 34.3% | [18] 11.5% | [19] 19.2%

CCCCCCCC/C=C/CCCCCCCC1=NC(C)(C)CN1c1ccccc1
active: [16] -5.3%
inactive: [1] 89.1% | [2] 99% | [3] 116% | [4] 100% | [5] 103% | [6] 65.1% | [7] 91.6% | [8] 81.8% | [9] 97.8% | [10] 97.2% | [11] 65.9% | [12] 115% | [13] 103% | [14] 85% | [15] 91.9% | [17] 96.9% | [18] 90.2% | [19] 99.7%

CCOC(=O)c1ccc(NC(=O)CSC(N)=O)cc1
inactive: [1] 95.8% | [2] 116% | [3] 112% | [4] 113% | [5] 101% | [6] 72.8% | [7] 98% | [8] 86.6% | [9] 98.3% | [10] 114% | [11] 103% | [12] 145% | [13] 95.9% | [14] 129% | [15] 110% | [16] 101% | [17] 96.4% | [18] 107% | [19] 94.8%

C[N+](C)(C)CC(=O)N/N=C\c1ccco1
inactive: [1] 99.6% | [2] 103% | [3] 105% | [4] 86.5% | [5] 108% | [6] 85.7% | [7] 98.1% | [8] 102% | [9] 107% | [10] 104% | [11] 53.3% | [12] 100% | [13] 118% | [14] 118% | [15] 105% | [16] 106% | [17] 95.3% | [18] 106% | [19] 111%

COc1ccc(C(=O)C(CN(C)C)c2ccc(OC)cc2)cc1 (stereo unspecified)
inactive: [1] 89.8% | [2] 84.2% | [3] 93.2% | [4] 96% | [5] 86.3% | [7] 86.3% | [8] 28.6% | [9] 57.4% | [11] 16.3% | [12] 84.9% | [13] 59.4% | [14] 55.8% | [15] 60.2% | [16] 101% | [17] 78.8% | [18] 45.3% | [19] 60.6%
active: [6] -27.1% | [10] 7.55%
